Experimental data from PubChem BioAssay (NCATS).
“And” between values parts separate entries of the source, which are not always exact repeats. Identical values can stand only once. Inconclusive results are not listed. Entries that show only a call come without a potency. The source made the active and inactive calls. Unless noted, calls come from the whole dose curve; as a rule, active = well fitted curve in the direction sought with a large enough effect; inconclusive = small, poorly fitted or top-dose-only effect, or another doubt; inactive = no such curve, though single readings can be large; an effect the other way counts as inactive or inconclusive. Residues, ends and D or L forms follow the SMILES beside them. *: point of attachment. Cbz = O=C(OCc1ccccc1)*

Experiments:
[1] = target: Cytochrome P450 2C9 (Homo sapiens) (UniProt P11712); assay: Cytochrome P450 family 2 subfamily C member 9 (CYP2C9) small molecule antagonists: luciferase biochemical (cell-free) qHTS assay (AID 1645842; active = well fitted curve in the direction sought with a large enough effect in the repeat runs; an effect the other way counts as inactive or inconclusive; note: nearly all actives have a fitted effect of over 55% in size; note: potency is the fitted concentration of half-maximal effect)
In short: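 Luminescence, after 20 min with luciferin detection reagent, reflected CYP2C9 turnover during a 1 h NADPH-driven reaction at 37C. Enzyme-substrate mix contained 0.4% bovine serum albumin and was preincubated with compound 10 min at room temperature.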

[2] = Primary qHTS for inhibitors of nuclear receptor binding SET domain protein 2 (NSD2) in an isogenic RCH-ACV NSD2 p.E1099K mutant (9B) (AID 1645876); note: nearly all actives have a fitted effect of over 70% in size; note: potency is the fitted concentration of half-maximal effect
[3] = Primary qHTS for inhibitors of nuclear receptor binding SET domain protein 2 (NSD2) in an RCH-ACV wild type WT cells (2C) (AID 1645877); note: nearly all actives have a fitted effect of over 70% in size; note: potency is the fitted concentration of half-maximal effect
[4] = target: Glutathione peroxidase 1 (Homo sapiens) (UniProt P07203); assay: Primary qHTS Assay for Inhibitors of Recombinant Selenoprotein Glutathione Peroxidase 1 (GPX1) (AID 1845191); note: nearly all actives have a fitted effect of over 65% in size
In short: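 10 nM GPX1 + cpd, 30 min RT; start w/ 1 mM GSH, 0.5 mM cumene hydroperoxide, 0.5 mM NADPH, 100 nM GR, 0.01% BSA; buffer 50 mM Tris-HCl pH 7.5, 2 mM EDTA, 150 mM NaCl; Fl 340/450, 0 & 15 min.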

[5] = target: Phospholipid hydroperoxide glutathione peroxidase GPX4 (Homo sapiens) (UniProt P36969); assay: Primary qHTS Assay for Inhibitors of Recombinant Selenoprotein Glutathione Peroxidase 4 (GPX4) (AID 1845192); note: nearly all actives have a fitted effect of over 65% in size
In short: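 NADPH consumption, followed by fluorescence at 340/450 nm between 0 and 15 min, reports GPX4 activity via coupled glutathione reductase (100 nM). Enzyme 200 nM was pre-exposed to compound 30 min; 0.5 mM cumene hydroperoxide and 1 mM GSH served as substrates.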

[6] = target: Luciferin 4-monooxygenase (Photinus pyralis) (UniProt P08659); assay: Primary firefly luciferase (FLuc) qHTS assay for identification of artifact compounds. (AID 1845220); note: nearly all actives have a fitted effect of over 60% in size
In short: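 Cell-free, 1536-well qHTS. Buffer pH 7.6 with 0.01% Tween-20 and 0.05% BSA; 10 uM D-luciferin, 10 uM ATP; 10 nM P. pyralis luciferase; luminescence after 5 min.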

[7] = Primary fluorescence-based thiol-reactive (MSTI) qHTS assay for identification of artifact compounds. (AID 1845221);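 note: thiol-reactive compounds lower the probe fluorescence signal; nearly all actives have a fitted effect of over 65% in size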
In short: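 One-hour, room-temperature, dark incubation of compound with 4 uM MSTI in PBS (pH 7.4, 2% DMSO) precedes a fluorescence read at 525 nm excitation, 598 nm emission; Hill-equation fitting yields concentration-response values.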

[8] = target: Catechol O-methyltransferase (Homo sapiens) (UniProt P21964); assay: Confirmatory Screen for Target Class Profiling of Small Molecule Inhibitors of Methyltransferases (AID 1745852); conditions: MTase-Glo luminescence, SAH detection, recombinant enzyme; measured here: COMT max response; stronger effect = lower value
[9] = target: Guanidinoacetate N-methyltransferase (Homo sapiens) (UniProt Q14353); assay: as above; conditions: activity change, negative = inhibition: at 57.3 µM (top of the series)
[10] = target: Nicotinamide N-methyltransferase (Homo sapiens) (UniProt P40261); assay: as above; conditions: MTase-Glo luminescence, SAH detection, recombinant enzyme; measured here: NNMT max response; stronger effect = lower value
[11] = target: Phenylethanolamine N-methyltransferase (Homo sapiens) (UniProt P11086); assay: as above; conditions: MTase-Glo luminescence, SAH detection, recombinant enzyme; measured here: PNMT max response; stronger effect = lower value
[12] = NCATS anti-infectives library activity on HEK293 viability as a counter-qHTS vs the C. elegans viability qHTS (AID 1745854);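 note: HEK293 cells exposed to compounds for 24 hr before the viability read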
In short: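 HEK293 cells (1,500/well) exposed 24 hr at 37C to 1:5 titrations, up to 41.7 uM final; counter-screen to a C. elegans viability qHTS. Viability by CellTiter-Glo luminescence after 10 min at room temperature; digitonin as control.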

[13] = NCATS anti-infectives library activity on the primary C. elegans qHTS viability assay (AID 1745855; calls by dose curve)
In short: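 Viability read-out is GFP fluorescence of PE254-GFP-FLuc C. elegans, measured by laser cytometry (488 nm) at day 0, 3 and 7. Ten L1 worms per well were incubated 7 days at 21 °C with compounds and bacterial capsules in S medium.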

[14] = Viability counterscreen for antagonist of constitutive androstane receptor (CAR) against the NCATS DSHEA and TCM libraries (AID 1794837);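 note: compound exposure lasted 24 h before viability reading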
In short: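 Fluorescence from CellTiter-Fluor reports live-cell protease activity in HepG2-CYP2B6-hCAR cells treated for 24 h with substances alongside 48 uM CITCO.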

[15] = target: Nuclear receptor subfamily 1 group I member 3 (Homo sapiens) (UniProt Q14994); assay: Primary qHTS for agonist of constitutive androstane receptor (CAR) against the NCATS DSHEA and TCM libraries (AID 1794839);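 note: HepG2 cells expressing human CAR with a CYP2B6 reporter plus PK11195 antagonist; luciferase reporter luminescence read with ONE-Glo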
In short: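 Cells stably carrying hCAR and a CYP2B6 reporter (HepG2 background) are seeded and allowed 5 h to adhere. Substances at multiple concentrations are added alongside 0.75 µM PK11195, and luciferase signal is measured after 24 h.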

[16] = HepG2 viability counterscreen (readout 2: ATP content) against the NCATS DSHEA and TCM libraries (AID 1794840);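 note: HepG2 cells exposed to substances for about 24 h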
In short: (§1)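 Cytotoxicity was assessed in HepG2 cells plated at 1,000 cells/well and exposed for about 24 hours to a concentration series. Protease activity and ATP content were measured sequentially in each well.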

[17] = HepG2 viability counterscreen (readout 1: protease activity) against the NCATS DSHEA and TCM libraries (AID 1794841);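 note: cells exposed to compounds for about 24 h before the protease read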
In short: as §1

Chain of Glutathione peroxidase 1 (Homo sapiens) (P07203 whole entry, looked up): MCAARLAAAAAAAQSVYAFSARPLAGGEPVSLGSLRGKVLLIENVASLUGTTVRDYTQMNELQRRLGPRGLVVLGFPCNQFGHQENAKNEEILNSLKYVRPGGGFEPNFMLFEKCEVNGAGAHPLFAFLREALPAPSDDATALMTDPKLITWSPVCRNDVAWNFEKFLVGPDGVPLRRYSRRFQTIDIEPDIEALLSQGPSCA
Chain of Phospholipid hydroperoxide glutathione peroxidase GPX4 (Homo sapiens) (P36969 whole entry, looked up): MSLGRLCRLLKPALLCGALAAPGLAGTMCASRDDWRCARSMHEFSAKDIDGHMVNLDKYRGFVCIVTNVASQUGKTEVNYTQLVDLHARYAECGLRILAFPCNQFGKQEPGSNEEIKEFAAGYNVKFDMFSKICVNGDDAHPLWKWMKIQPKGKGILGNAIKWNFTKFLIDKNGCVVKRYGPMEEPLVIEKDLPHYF
Chain of Cytochrome P450 2C9 (Homo sapiens) (P11712 whole entry, looked up): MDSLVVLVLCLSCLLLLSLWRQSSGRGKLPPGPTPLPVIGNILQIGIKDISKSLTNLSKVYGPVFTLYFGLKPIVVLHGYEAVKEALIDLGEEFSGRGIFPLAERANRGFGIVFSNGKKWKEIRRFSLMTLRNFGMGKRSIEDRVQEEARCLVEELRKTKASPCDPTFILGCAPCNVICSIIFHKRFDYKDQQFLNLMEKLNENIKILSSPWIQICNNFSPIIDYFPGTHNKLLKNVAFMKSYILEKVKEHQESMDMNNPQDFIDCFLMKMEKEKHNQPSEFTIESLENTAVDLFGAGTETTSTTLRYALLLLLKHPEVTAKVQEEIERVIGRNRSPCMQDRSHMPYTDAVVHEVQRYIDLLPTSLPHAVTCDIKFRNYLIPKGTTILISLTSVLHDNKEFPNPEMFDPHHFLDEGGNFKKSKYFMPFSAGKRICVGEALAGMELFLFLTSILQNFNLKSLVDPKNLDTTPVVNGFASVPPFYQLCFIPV
Chain of Phenylethanolamine N-methyltransferase (Homo sapiens) (P11086 whole entry, looked up): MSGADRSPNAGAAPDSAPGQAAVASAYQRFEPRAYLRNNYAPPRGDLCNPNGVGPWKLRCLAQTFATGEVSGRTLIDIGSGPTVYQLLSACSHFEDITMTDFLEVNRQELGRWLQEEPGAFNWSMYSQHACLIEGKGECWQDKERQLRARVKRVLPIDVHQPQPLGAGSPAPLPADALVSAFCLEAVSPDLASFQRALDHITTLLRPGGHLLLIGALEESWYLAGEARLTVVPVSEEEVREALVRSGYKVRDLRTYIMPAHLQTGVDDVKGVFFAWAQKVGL
Chain of Nicotinamide N-methyltransferase (Homo sapiens) (P40261 whole entry, looked up): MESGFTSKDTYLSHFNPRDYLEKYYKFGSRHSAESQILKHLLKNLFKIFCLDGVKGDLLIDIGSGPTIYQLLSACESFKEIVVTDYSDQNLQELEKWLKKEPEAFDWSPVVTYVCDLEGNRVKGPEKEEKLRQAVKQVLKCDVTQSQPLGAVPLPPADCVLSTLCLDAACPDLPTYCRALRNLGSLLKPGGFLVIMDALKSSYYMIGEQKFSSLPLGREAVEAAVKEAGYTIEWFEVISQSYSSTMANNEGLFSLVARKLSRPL
Chain of Catechol O-methyltransferase (Homo sapiens) (P21964 whole entry, looked up): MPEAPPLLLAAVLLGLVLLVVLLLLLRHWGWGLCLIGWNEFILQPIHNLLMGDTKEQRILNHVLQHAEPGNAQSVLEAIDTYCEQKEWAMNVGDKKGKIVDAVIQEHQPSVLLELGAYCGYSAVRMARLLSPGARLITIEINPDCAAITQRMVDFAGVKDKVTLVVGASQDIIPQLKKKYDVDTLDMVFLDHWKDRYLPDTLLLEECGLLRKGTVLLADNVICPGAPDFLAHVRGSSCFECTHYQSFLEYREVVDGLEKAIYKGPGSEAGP
Chain of Nuclear receptor subfamily 1 group I member 3 (Homo sapiens) (Q14994 whole entry, looked up): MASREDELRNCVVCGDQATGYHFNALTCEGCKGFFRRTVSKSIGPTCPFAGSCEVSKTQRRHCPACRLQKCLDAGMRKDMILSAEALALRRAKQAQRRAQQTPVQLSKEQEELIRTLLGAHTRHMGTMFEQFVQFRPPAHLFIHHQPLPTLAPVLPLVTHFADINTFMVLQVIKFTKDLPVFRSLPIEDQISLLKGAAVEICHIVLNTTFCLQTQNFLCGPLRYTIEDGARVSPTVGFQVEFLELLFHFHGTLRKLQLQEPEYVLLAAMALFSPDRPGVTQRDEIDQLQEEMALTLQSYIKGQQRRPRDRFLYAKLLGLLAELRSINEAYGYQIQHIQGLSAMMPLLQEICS

With OCCNC1CCCc2c1[nH]c1ccc(-c3ccccc3)cc21 (stereo not given) the Potency [1] was 26.8 µM (active), the Potency [2] was 11800 nM (active) and the Potency [3] was 11800 nM (active). For the same compound, the Potency [4] was “inactive”, the Potency [5] was “inactive” and the Potency [6] was “inactive”. The Potency [7] was “inactive”.
In the case of COc1ccc(Nc2cc(-c3cnc(N)nc3)nc(N3CCOCC3)n2)cn1, the Potency [1] is reported as 8.49 µM (active), the Potency [2] is reported as 525 nM (active) and the Potency [4] is reported as “inactive”. For the same compound, the Potency [5] was “inactive”.
For Cc1cnc(Nc2ccc(CN3CCOCC3)cc2)nc1Nc1cccc(S(=O)(=O)NC(C)(C)C)c1, the Potency [1] was 1.34 µM (active), the Potency [2] was 1.18 µM (active) and 578 nM (active) and the Potency [3] was 1.05 µM (active) and 515 nM (active). The activity [8] was -0.0774%, the activity change, negative = inhibition [9] was 0.454% and the activity [10] was -43.5%. The activity [11] was -4.34%, the Potency [4] was “inactive” and the Potency [5] was “inactive”. For the same compound, the Potency [6] was “inactive” and the Potency [7] was “inactive”.
For NC(=O)c1cccc(-c2cccc(OC(=O)NC3CCCCC3)c2)c1, the Potency [1] was “inactive”, the Potency [2] was “inactive” and the Potency [3] was “inactive”. The Potency [4] was “inactive” and the Potency [5] was “inactive”.
With Cn1cc(CNCC2CCN(c3ncc(C(=O)NO)cn3)CC2)c2ccccc21 the Potency [1] was “inactive”, the Potency [2] was 742 nM (active) and the Potency [3] was 742 nM (active). For the same compound, the Potency [12] was “inactive”, the Potency [4] was “inactive” and the Potency [5] was “inactive”.
With CC(C)C[C@@H](C=O)NC(=O)[C@H](CC(C)C)NC(=O)[C@H](CC(C)C)NC(=O)OCc1ccccc1 (Cbz-Leu-Leu-Leu-aldehyde) the Potency [2] was 1050 nM (active), the Potency [3] was 934 nM (active) and the Potency [13] was “inactive”. The Potency [4] was “inactive” and the Potency [5] was “inactive”.
For OC[C@@H](O)[C@@H](O)[C@H](O)[C@@H](O)CO, the Potency [2] was “inactive” and the Potency [3] was “inactive”.
In the case of CCOc1cc2c(c(F)c1OCC)C(=N)N(CC(=O)c1cc(N3CCOCC3)c(OC)c(C(C)(C)C)c1)C2, the Potency [1] is reported as 6.01 µM (active), the Potency [2] is reported as 23000 nM (active) and the Potency [4] is reported as “inactive”. For the same compound, the Potency [5] was “inactive” and the Potency [6] was “inactive”.
With C=C(C)[C@@H]1CC[C@]2(C(=O)O)CC[C@]3(C)[C@H](CC[C@@H]4[C@@]5(C)CC[C@H](O)C(C)(C)[C@@H]5CC[C@]43C)[C@@H]12 the Potency [2] was “inactive”, the Potency [3] was “inactive” and the Potency [12] was “inactive”. For the same compound, the outcome [14] was “inactive”, the outcome [15] was “inactive” and the outcome [16] was “inactive”. The outcome [17] was “inactive”, the Potency [4] was “inactive” and the Potency [5] was “inactive”.
In the case of CC[C@@]1([C@@H]2O[C@@H]([C@H]3O[C@@](O)(CO)[C@H](C)C[C@H]3C)C[C@H]2C)CC[C@H]([C@]2(C)CC[C@]3(C[C@H](O)[C@@H](C)[C@@H]([C@@H](C)[C@@H](OC)[C@H](C)C(=O)O)O3)O2)O1, the Potency [2] is reported as 162 nM (active) and the Potency [3] is reported as 102 nM (active).
In the case of CC(C)C[C@H](NC(=O)CNC(=O)c1cc(Cl)ccc1Cl)B1OC(=O)CC(CC(=O)O)(C(=O)O)O1 (stereo not given in full), the Potency [1] is reported as “inactive”, the Potency [2] is reported as 186 nM (active) and the Potency [4] is reported as “inactive”. The Potency [5] was “inactive”.
